# Compounds without any hit were thinned out: in the full panel of roughly 79,000, 15% have a hit. Calls of active or inactive are those of the source. Cut-off read from the data, not from the text of the source: active = growth inhibition above about 70%; inactive = the rest.
# Assay: NCI Yeast Anticancer Drug Screen. Data for the bub3 strain (AID 167)
# Settings: S. cerevisiae bub3 mutant strain, at 50.0 µM, stronger effect = higher value
# Procedure: Growth inhibition of yeast strains with defined genetic alterations is measured as a screen for potential anti-cancer activity. Selected strains with alterations in DNA damage repair or cell cycle control were exposed to compounds and growth inhibition was measured relative to vehicle treated controls. The strain used in this assay is bub3
row,Compound,growth inhibition
1,CCCCC(C(=O)O)C(=O)O,-2.05% (inactive)
2,C1CCC2CC(NC3=NCCO3)CCC2C1 (stereo not given),22.2% (inactive)
3,CC1(C)CCCc2c(-c3ccccc3)cc3c4ccccc4cc[n+]3c21,-5% (inactive)
4,C=CC1(C)CCC2C(=CCC3C2(C)CC(O)C(O)C3(C)COC2OC(C(=O)O)C(O)C(O)C2O)C1 (stereo not given) (tested in a mixture with another compound),4.95% (inactive)
5,CCc1cccc(CC)c1NC(=S)NC(=O)c1ccc(Br)cc1,-9.5% (inactive)
6,C=CCOC(=O)Nc1cc(Cl)ccc1C,-1.55% (inactive)
7,CC(=O)CC(=O)Nc1ccc(NC(=O)CC(C)=O)cc1,-23.5% (inactive)
8,C=C1C2CCC3(CCC4C5(C)CCCC4(CN(CCO)C5)C3C2)C1O (stereo not given),-13.4% (inactive)
9,COc1ccc(C(=O)CC(C#N)c2ccc(OC)cc2)cc1 (stereo not given),-4.75% (inactive)
10,Cc1ccc(/C(O)=C/c2nc3c(nc2NC24CC5CC(CC(C5)C2)C4)c(=O)oc2ccccc23)cc1,6.1% (inactive)
11,Cc1[nH]c2ccccc2c1C(=O)Cc1ccc(Cl)cc1Cl,23.8% (inactive)
12,O=C1CC2CCCC23CC2(CCN13)OCCO2 (stereo not given),-2.3% (inactive)
13,CCOc1ccccc1N(CCN(C)C)C(=O)C(c1ccccc1)c1ccccc1,25.6% (inactive)
14,[N-]=[N+]=Nc1ccccc1C(=O)NCCCNC(=O)c1ccccc1N=[N+]=[N-],19.4% (inactive)
15,CCN(CC)C(=O)c1c2nc3c(C(=O)N(CC)CC)ccc(C)c3oc-2c(C)c(=O)c1N,0.9% (inactive)
16,CCCCOC(=O)NCNC(=O)OCCCC,1.6% (inactive)
17,O=C1CC[C@@H](S(=O)(=O)c2ccccc2)[C@@H](/C=C/c2ccccc2)O1,-10.7% (inactive)
18,CC1OC(=O)c2cc3ccccc3cc2O1 (stereo not given),-19.2% (inactive)
19,NC1C(O)OCC(O)C1O (stereo not given),19.4% (inactive)
20,O=S1(=O)NC2CCC3NS(=O)(=O)NC4CCC(N1)N4S(=O)(=O)N23 (stereo not given),-0.55% (inactive)

row,Compound,growth inhibition
1,Cc1ccc(C2(C)CC/C(=N/N=C3/CCC(C)(c4ccc(C)c(C)c4)c4cc(C)c(C)cc43)c3cc(C)c(C)cc32)cc1C (stereo not given),-11.4% (inactive)
2,NC(=S)N/N=C/C=C/c1ccco1,20.3% (inactive)
3,O=C(NC(=S)Nc1cccc2ccccc12)c1ccccc1F,44% (inactive)
4,O=C(NC(Cc1ccccc1)C(=O)O)c1ccccc1 (stereo not given),6.7% (inactive)
5,CC/C=C\C/C=C\C/C=C\CCCCCCCC(=O)OC(COC(=O)CCCCCCCCCCCCCCCCC)COC1OC(CO)C(O)C(O)C1O (stereo not given),32.2% (inactive)
6,CCN(CC)c1ccc(C)cc1Cl,7.05% (inactive)
7,CC(C)=CCC\C(C)=C/C=C/C(C)=C\C=C\C(C)=C/C=C/C=C(C)\C=C\C=C(C)/C=C/C=C(/C)CCC=C(C)C,-30.6% (inactive)
8,Nc1ccc(N(C(=O)c2ccccc2)C(=O)c2ccccc2)c(-c2ccccc2)c1,11.1% (inactive)
9,C=C(C)c1ccccc1S(=O)(=O)c1ccccc1C(C)(C)O,36.5% (inactive)
10,O=C1/C(=C/c2ccc(Cl)c(Cl)c2)CCC/C1=C\c1ccc(Cl)c(Cl)c1,-3.7% (inactive)
11,CCCC(=O)NC(Nc1cc(C)ccn1)(C(=O)OCC)C(F)(F)F (stereo not given),15.8% (inactive)
12,O=C1CN(Cc2ccccc2)CCO1,10.5% (inactive)
13,CC1(C)S/C(=C\c2ccccc2)c2nc3ccccc3c(=O)n21,-0.4% (inactive)
14,O=C(Cn1c(C(=O)c2ccccc2)nc2ccccc21)c1ccccc1,-16.4% (inactive)
15,Cc1cc(Cl)c(Cl)cc1NC(=O)c1ccc(Cl)c(Cl)c1,45.1% (inactive)
16,COC(=O)C1=C(C)N(NC(=O)Nc2ccccc2)C2(N)N(NC(=O)Nc3ccccc3)C(C)=C(C(=O)OC)C12C(=O)OC (stereo not given),15.2% (inactive)
17,CCOC(=O)C1=CCOc2cc(N(C)C)ccc21,8.75% (inactive)
18,CCCP1(=O)C=C(C)C(=C(Cl)Cl)C(C)=C1 (stereo not given),-10.4% (inactive)
19,CN1C(c2ccccc2)=C(C#N)C(=O)CC(c2ccc(Cl)cc2)N1C (stereo not given),-15.8% (inactive)
20,Cc1ncc(CO)c(Cc2ccc(N(C)C)cc2)c1O,-58.8% (inactive)
